Experimental data taken from ChEMBL document CHEMBL3988442, “University of Dundee, Small-Polar-MMV Screening Library” (2021).
Out of some 48,000 compounds screened, about 13,000 (27%) showed an effect of 50% or more. Some of the results follow.

test system: Wolbachia pipientis; test: Anti-Wolbachia Cell-Based Screen; type: functional; set-up: scale not given: in the data most compounds retested in dose-response had high values; conditions: 5 µM

| SMILES | Percent Effect |
| --- | --- |
| Cc1ncoc1C(=O)N1CCn2c(COCC3CC3)cnc2C1C (stereo not given) | -11.18% |
| COCCN1C(=O)CO[C@H]2CN(Cc3cccc(OC)c3F)C[C@@H]21 | 149.6% |
| Cc1n[nH]c(C2CN(C(=O)c3cc(C4CC4)[nH]n3)CCO2)n1 (stereo not given) | 6.266% |
| CC(C)N1CCC(c2ccnc3c(C(=O)N4CCOCC4)ncn23)CC1 | -16.45% |
| O=S(=O)(Nc1ccc2c(c1)OCCO2)N1CCCCC1 | 85.12% |
| Cc1c(NC(=O)NC2CCCC2)cccc1C(=O)N1CCSCC1 | 1.099% |
| O=C(O)C(F)(F)F.c1cnc(N2CC[C@@H](OCC3CC3)[C@@H]2Cc2cccnc2)nc1 | 125.6% |
| COc1ccc(N2CCNC(C(N)=O)C2)cc1 (stereo not given) | 90.5% |
| COc1ccnc(CNc2cc(C3CC3)ncn2)c1 | -5.331% |
| O=C(CCC1CCCO1)NCCCO (stereo not given) | -3.139% |
| CC(NC(=O)CCn1cccn1)c1cccs1 (stereo not given) | -33.21% |
| CCN(Cc1nonc1C)C(=O)c1ccc(Br)o1 | 1.066% |
| Cc1cc(CNC(=O)c2ccc(F)c(COCC3CC3)c2)no1 | 7.35% |
| CC(C)c1ccc(CCC(=O)N(C)C2CCN(C)C2=O)cc1 (stereo not given) | -1.182% |
| CCc1nccn1CCCNC(=O)c1cnn(-c2ccccc2OC)c1 | 86.43% |
| Cc1nc(C(C)C)sc1C(=O)N1CCC(N2CCSCC2)CC1 | 96.22% |
| CC(C)n1cnnc1CN(C)Cc1ccoc1 | 9.92% |
| Cc1nc(C(=O)N2CCC(Cc3cnc4[nH]ccc4c3)C2)co1 (stereo not given) | -2.794% |
| CS(=O)(=O)NCCC(=O)Nc1ccccc1N1CCc2ccccc21 | 4.986% |
| CC(C)c1nc(N2CC(N3CCCCC3C)C2)c2cnn(C)c2n1 (stereo not given) | 11.15% |
| O=C(Nc1ccccn1)C1CCN(Cc2cccc3c2OCCO3)CC1 | 88.18% |
| Fc1ccccc1-c1cccc(C2CCCN(C3CCOCC3)C2)n1 (stereo not given) | 71.52% |
| CCOCC(=O)N1CCC(CSCc2ccco2)CC1 | 4.494% |
| O=C(Cc1ccc(F)cc1)NCCNc1cc(N2CCCC2)ncn1 | 80.33% |
| CC(C)N1CCC(Cc2cncc(-c3cccc(C(=O)O)c3)n2)CC1 | 108.9% |
| CCOC(=O)CCCc1ccc2c(c1)CC(=O)N2 | 6.435% |
| CC(C)n1c(C2CCCN(CC(N)=O)C2)nc2ccccc21 (stereo not given) | -123.1% |

| SMILES | Percent Effect |
| --- | --- |
| CNC(=O)C1(N(C)CCc2ccccc2)Cc2ccccc2C1 | 30.02% |
| CN(C1CCN(c2ccccn2)CC1)S(=O)(=O)c1ccc(F)cc1 | 18.41% |
| Cc1cc(NC(=O)CN2CCN(c3nccs3)C(C)C2)no1 (stereo not given) | 110.3% |
| N[C@@H]1CC[C@H](C(=O)NCCc2nc(-c3ccccc3)cs2)C1 | 11.72% |
| Cc1cc(-n2cncn2)ccc1C(=O)Nc1ccc(N2CCCC2)cn1 | -10.21% |
| CN(C)c1cc(C(=O)N2CCN(S(C)(=O)=O)CC2)ccn1 | -8.698% |
| COc1cc(N2CCC3(CCN(Cc4csc(C)n4)C3=O)C2)ncn1.O=C(O)C(F)(F)F (stereo not given) | 173.5% |
| O=C(Nc1ccccc1)c1ccc2c(c1)C1(CCCCC1)CN2.O=C(O)C(F)(F)F | 15.72% |
| CN(C)CCOCC1CN(Cc2ccncc2)Cc2nnn(C)c21.O=C(O)C(F)(F)F.O=C(O)C(F)(F)F.O=C(O)C(F)(F)F (stereo not given) | 96.02% |
| O=C(Cc1cccc(F)c1)N1CCc2ncnc(NC3CC3)c2CC1.O=C(O)C(F)(F)F | 106% |
| O=C(Cc1ccccc1)N1CCC2(CC(=O)N(c3cccc(F)c3)C2)C1 (stereo not given) | -7.146% |
| CC(C)CN1CC(O)CN(C(=O)c2cccc(C(F)(F)F)c2)CC1=O (stereo not given) | 93.47% |
| CN(CCc1ccc2c(c1)CCO2)C1CCS(=O)(=O)CC1 | -8.2% |
| O=C(c1ccoc1)N1CCC2(CCCN(c3ncc(F)cn3)C2)C1 (stereo not given) | 105.6% |
| Cc1nc(C2CCCN2Cc2cc(Cl)c3c(c2)OCCCO3)no1 (stereo not given) | -4.62% |
| O=C(O)C(F)(F)F.c1ccc2c(c1)N(CC1CCOC1)CC21CCN(c2cnccn2)CC1 (stereo not given) | 103.7% |
| CCN(CC)C(=O)[C@@H]1C[C@@H](N)CN1c1nc(N2CCCC2)nc(C)c1C | -2.729% |
| CCc1nc(C2CCCN2C(=O)CCc2cccs2)no1 (stereo not given) | -2.964% |
| CC(C)NC(=O)N1CCC2(COCc3cnc(-c4ccccc4)nc32)C1 (stereo not given) | -4.544% |
| Cl.Cl.OC(CN1CCN(Cc2cc(F)cc(F)c2)CC1)C1CC1 (stereo not given) | -3.47% |
| CC(C)c1noc(C2CCCN2C(=O)Cc2cn3ccsc3n2)n1 (stereo not given) | 5.125% |
| CC(C)c1cc(C(=O)N2CCCC2c2nc(-c3ccccc3)no2)[nH]n1 (stereo not given) | -1.356% |
| COCc1n[nH]c2c1CN(Cc1cccs1)C2.O=C(O)C(F)(F)F | 1.549% |
| CNCCCNc1nc(C2CCCC2)nc2c1cnn2C | -5.607% |
| CCn1ncc2c1C(COC)CN(Cc1cccnc1)C2.O=C(O)C(F)(F)F.O=C(O)C(F)(F)F.O=C(O)C(F)(F)F (stereo not given) | 103% |
| CCn1cnnc1C1CCN(C(=O)c2cccc3c2ccn3C)CC1 | 4.279% |
| O=C1NCCCC12CCN(Cc1ccc(SC3CCCCC3)o1)C2 (stereo not given) | 4.336% |

| SMILES | Percent Effect |
| --- | --- |
| CN(Cc1ccncc1)C(=O)[C@H]1CSCN1C(=O)OC(C)(C)C | 103.4% |
| Cc1noc2ncc(S(=O)(=O)Nc3cc(C(C)(C)C)n[nH]3)cc12 | -0.8197% |
| CCn1cc(CN2CCC(NS(C)(=O)=O)CC2)cc1C#N | -7.298% |
| CCc1c(C(=O)N2CCN(c3cnccn3)CC2)cnn1C(C)(C)C | 78.79% |
| NC(=O)C1CCN(C(=O)C2SCCc3sccc32)CC1 (stereo not given) | -9.27% |
| CC(C(=O)NCc1cccs1)N1CCN(Cc2nccn2C)CC1 (stereo not given) | 4.204% |
| Cc1ccc(CNC(=O)NCC(=O)N2CCCC2)c(N2CCCC2)c1 | -13.16% |
| CCC(NS(=O)(=O)c1ccc(C(=O)NC2CC2)cc1)c1ccnn1C (stereo not given) | -9.031% |
| CCn1cnnc1CNC(=O)N(C)Cc1ccccc1OC | -13.71% |
| CCCNC(=O)c1cc2c(nc1O)CCC(C)C2 (stereo not given) | 4.186% |
| COc1ccc2c(c1)CN(Cc1nc3c(cnn3C)c(=O)[nH]1)CC2 | -2.019% |
| CNC(=O)c1ccc(NC(=O)NC(C)c2cc(C)oc2C)c(C)c1 (stereo not given) | -1.593% |
| CCC(CO)N(Cc1cccs1)C(=O)CSC (stereo not given) | -12.18% |
| O=C(NCCCn1ccnc1)Nc1ccn(CCc2ccccn2)n1 | -2.122% |
| COCCN1C(=O)[C@]2(CC[C@@H]3CN(Cc4ccccc4F)C[C@@H]32)N=C1C.O=C(O)C(F)(F)F | 90.53% |
| COc1ccc(N2CCOCC3(CCCN(c4cnccn4)C3)C2)cc1 (stereo not given) | -9.239% |
| O=C(c1cccnc1)N1CCOCC2(CCN(c3ncccn3)C2)C1 (stereo not given) | 104.1% |
| CCn1nc2c(cc1=O)CN(CCCOc1ccc(C#N)cc1)CC2 | -4.501% |
| Cc1ccc(CN2Cc3nnn(C)c3C(COCc3ccccn3)C2)s1.O=C(O)C(F)(F)F.O=C(O)C(F)(F)F (stereo not given) | 95.33% |
| CCN(C(=O)C1CCC1)C(c1cccnc1)c1ccc2c(c1)CCO2 (stereo not given) | -9.854% |
| COc1ccccc1-c1ccccc1CC1(C(=O)O)CCNCC1 | 100.9% |
| CN(C)C[C@@H]1CN(C(=O)c2cc(F)ccc2F)C[C@@H]1CO | -6.942% |
| CN(C)C(=O)N1CCN(Cc2ccccc2)[C@@H]2CS(=O)(=O)C[C@@H]21 | -15.23% |
| O=C(c1ccc(S(=O)(=O)NC2CCC2)cc1)N1CC[C@H]2CNC[C@H]21 | -0.3981% |
| Cc1cc(C)cc(-c2ccc(CC3(C(=O)O)CCOCC3)cc2)c1 | 0.9737% |
| Cn1cc(C(=O)N[C@@H]2CN(CC3CCOCC3)[C@@H]3CCCO[C@@H]32)cn1.O=C(O)C(F)(F)F | -2.907% |
| COCC(=O)N1CCN(S(=O)(=O)c2ccccc2)[C@@H](C(=O)OC)C1 | 2.651% |

| SMILES | Percent Effect |
| --- | --- |
| Cc1csc(Nc2nccnc2C2CCCN2C(=O)C(C)C)n1 (stereo not given) | 0.9263% |
| CCc1nc(C)c(C2CC(=O)Nc3c2c(C(C)(C)C)nn3C)[nH]1 (stereo not given) | -1.206% |
| C[C@@H]1CN(C(=O)C2(Cn3cccn3)CC2)CC[C@@]1(O)C1CCOCC1 | 103.7% |
| CNC(=O)CN1CCOCC2(C1)CN(Cc1csnn1)CCO2 (stereo not given) | -63.88% |
| Cc1cnn(CCNCc2nc(Cc3ccccc3)no2)c1 | -7.265% |
| Cc1cc(CN2CCCC2Cn2cncn2)no1 (stereo not given) | 1.75% |
| CN(C(=O)CSc1ccccn1)C1CCCN(CCc2ccccc2)C1 (stereo not given) | -2.321% |
| Cc1cc(C(F)(F)F)c2c(C3CCN(S(=O)(=O)N(C)C)CC3)noc2n1 | -7.595% |
| CC(CNC(=O)Nc1cn[nH]c1)N1CCc2ccccc2C1 (stereo not given) | -5.86% |
| CNC(=O)c1ccc(CNCc2ccc(SC)c(OC)c2)cc1 | -3.705% |
| NC[C@H]1CC[C@H](C(NC(=O)c2ccccc2)c2ccccn2)CC1 (stereo not given in full) | -1.705% |
| COc1cc(N2CCCC(c3nccn3CCN(C)C)C2)nc(N)n1 (stereo not given) | -7.598% |
| CC(C)COC(C)C(=O)N1CCCC1 (stereo not given) | -7.961% |
| COCCN1CCC(NCc2ccc(C#N)cc2)C1 (stereo not given) | -5.015% |
| Cc1noc(C2CCC3(CCN(C(=O)c4cc(C5CC5)on4)CC3)O2)n1 (stereo not given) | 104.1% |
| CCOc1ccc(CN2CC[C@](C)(O)C(C)(C)C2)cn1 | -8.073% |
| NC(=O)CN(CC(=O)NCc1cc(F)cc(F)c1)C1CCCC1 | 2.456% |
| Cc1nc(C)n(CC2CN(Cc3cccnc3)Cc3nccn3C2)n1.O=C(O)C(F)(F)F.O=C(O)C(F)(F)F (stereo not given) | 6.866% |
| CC[C@@H](c1ccccc1)n1c(C2CC2)n[nH]c1=O | 115.6% |
| CNC(=O)c1ccc(=O)n(Cc2csc(N(C)C(C)=O)n2)c1 | 1.068% |
| O=C(c1cn(-c2cc(N3CCSCC3)ncn2)cn1)N1CCSCC1 | 23.31% |
| CC(C)CC(CCO)CNC(=O)N1CCCC1(C)C (stereo not given) | -11.2% |
| Cn1ccnc1-c1cccc(NC(=O)NCCCN2CCOCC2)c1 | 9.655% |
| O=C1OCCN1CC(=O)N1C[C@H]2CC[C@@H]1CN(C(=O)c1ccccc1)C2 | -14.7% |
